From ChEMBL document CHEMBL3988442, “University of Dundee, Small-Polar-MMV Screening Library” (2021)
About 440 (0.52%) of roughly 85,000 compounds showed an effect of 50% or more. The sample holds strong results, similar compounds and a random draw of the others, so the mix is not that of the screen.

Assay: In vitro enzyme assay to detect hydrolysis of chlorophenol red-beta-D-[…] directly proportional to the number of Toxoplasma stably expressing beta-galactosidase
Assay type: functional, organism-based, Toxoplasma gondii
Set-up: scale not given: in the data most compounds retested in dose-response had high values

Compound	Percent Effect (50 µM) [%]	Percent Effect (10 µM) [%]
CC(C)c1nccc(C2(c3ccccc3Cl)CCNCC2)n1		24.49
Cc1cc(C)cc(-n2ncc3c2CCCC3N)c1 (configuration not stated)		16.38
Cc1ccc(Oc2cc(F)ccc2O[C@@H]2CCC[C@@H](N)[C@H]2O)cc1		82.52
Cc1ccc(CN2Cc3nnn(C)c3C(COCc3ccccn3)C2)s1.O=C(O)C(F)(F)F.O=C(O)C(F)(F)F (configuration not stated)		13.37
O=C1CCCN1CCCNCc1cccs1	4.585	
CC1CCC(N2Cc3nc(N)ncc3C2=O)CC1 (configuration not stated)		-0.06734
Cc1ccoc1C(=O)NC1CCN(Cc2ccccc2C#N)CC1		-1.883
c1ccc(COCc2nc(C3CCCNC3)no2)cc1 (configuration not stated)	-2.705	
Cc1csc(N2CCN(C(=O)c3ccc(C)s3)CC2)n1		-15.38
Cc1[nH]ncc1C(=O)NCCCSCC(C)C	11.62	
Cc1cc(F)cc(S(=O)(=O)NCCN)c1	-4.306	
Cc1ccccc1CC(=O)N(C)C	-4.007	
CCCNC(=O)CCn1nc(C)cc1C	59.42	
NCc1cc(Br)c2c(c1)OCO2	33.59	
CCN1CCCN(c2ccccn2)CC1	3.404	
COc1ccc(Cl)cc1C(=O)NCc1cnn(C)c1C		-4.944
O=C(CN1CCCC(c2noc(C3CC3)n2)C1)N1CCCC1 (configuration not stated)		4.609
COc1cccc(CNCC2CCOC2)c1 (configuration not stated)	52.55	
COC(=O)c1ccc(C(=O)NC2(C#N)CCCC2)cc1	-9.94	
Cc1cc(NC(=O)C(C)C)n(-c2nc(C)c(C)c(=O)[nH]2)n1		91.77
O=C1c2ccc(F)cc2C(=O)N1Cc1ccccn1	-3.473	
Cc1ccc(C(=O)NCCCNCCCN(C)C)cn1	99.75	
C=C/C=c1\c(=C/C)oc2c(NCc3ccccc3)nc(CC)nc12		39.81
NCCN1CCc2c(Cl)cccc2C1=O	17.2	
Cc1nn(C)c(=O)c2nn(-c3ccc(F)cc3)c(C)c12		-17.45
Oc1cc(C2CCCCN2Cc2cccs2)nc(-c2ccncc2)n1 (configuration not stated)		-14.06

Compound	Percent Effect (50 µM) [%]	Percent Effect (10 µM) [%]
Cc1ccc(CN(CCCn2ccnc2)Cc2c[nH]cn2)s1.O=C(O)CC(O)(CC(=O)O)C(=O)O		27.23
Cc1cccc(OCCc2noc(C3CNC3)n2)c1	82.99	
Cn1ncc2c(NCc3ccccc3CO)ncnc21	2.537	
CCn1nc(C)c2nc(C(C)C)nc(NCCCn3cccn3)c21		57.58
O=c1cc(CN2CCOCC2)nc2sccn12	2.592	
C[C@@H]1CN(C(=O)c2ccc(=O)[nH]c2)C[C@]1(C)O	3.055	
COc1ccc(OC)c(N2C(=O)CCC2=O)c1	-4.608	
COC1CNc2ccccc2C1 (configuration not stated)	-15.01	
COc1ccc(NC(=O)c2cncc(C)c2)cc1CO	-7.73	
CCn1nc(C)c2nnn(CC(=O)Nc3ccccc3)c(=O)c21		1.414
CSCC(=O)NC(C1CCNCC1)[C@H]1C[C@@H](O)C1 (some centres not stated)	54.38	
Cc1cc(NCCO)nc(N2CCCC2)c1C#N		1.046
CN(C)S(=O)(=O)NC(c1ccccc1)c1ccccc1	10.19	
CC(C)=CCN1CCOC(Cn2nc(C)cc2C)C1 (configuration not stated)		97.95
Cc1noc(C)c1CN1CCCC(CS(C)(=O)=O)C1 (configuration not stated)	-9.047	
N#CC1CCN(C(=O)c2ccc(SCCO)cc2)CC1	-14.8	
CCN1CC2(CC1=O)CN(Cc1ccoc1)CCN(C(=O)C(C)C)C2 (configuration not stated)		73.92
CN1CCCCC1CCC(=O)NCCCn1cccn1 (configuration not stated)	-6.664	
Cc1[nH]/c(=N\C(=O)c2csc(NC3CC3)n2)sc1C		-0.3064
Cc1ccoc1C(=O)NC1CCN(Cc2cccc3ccccc23)CC1		53.31
NC(=O)CCSc1nnc(N2CCCC2)n1C1CC1	10.69	
CN1CCCC1CCSc1nc(N)c(C#N)cc1C#N (configuration not stated)	-0.4089	
CCC(N)(CC)CNS(=O)(=O)c1ccc2c(c1)CCO2	-2.355	
COc1c(C)cnc(CN(C)C)c1C	0.7571	
CC(=O)c1c(C)nn(CC(=O)Nc2ccc(Br)cc2)c1C		96.91
CC(C)c1nc(CN2CCCC3(CCNC3)C2)co1 (configuration not stated)	-11.26	

Compound	Percent Effect (50 µM) [%]	Percent Effect (10 µM) [%]
Oc1cccc(-c2cc(C3CCN(Cc4cncnc4)C3)ccn2)c1 (configuration not stated)		0.5564
CCc1nc(NCCCn2cccn2)c2c(n1)c(C)nn2CC		14.75
CCOc1ncccc1C(=O)NCC1CCCN1CC (configuration not stated)	-0.459	
CC(Cc1ccco1)NS(=O)(=O)N1CCCCC1 (configuration not stated)		0.1189
O=C(NCCCN1CCCCC1)c1ccc(-n2ccc3ccccc32)s1		79.49
Cn1c(C(C)(C)N)nc2ccccc21	4.322	
N#CCCN(CCC#N)Cc1ccc(Br)c2cccnc12		11.15
Cc1cc(CN2CCCC2)cc(Oc2ccc3c(c2)CC(CN)O3)c1 (configuration not stated)		-8.923
Cc1cc(C(=O)N2CCN(c3nc4c(C)cccc4s3)CC2)no1		11.62
O=C(NCc1ccnc(NC2CC2)c1)C1CCCCC1	17	
Fc1ccc(NCC2CCC3(CC2)OCCO3)nc1	8.487	
O=C(NCCO)Nc1nc2ccccc2s1	9.255	
CCC(C#N)NC(=O)c1cnc(OC(C)C)c(Cl)c1 (configuration not stated)	77.34	
COc1ccc(CNC(=O)C2=NN(c3ccc(C)cc3)C(=O)CN2)cc1		-0.9855
CC(C)c1nsc(NCC2=COCCO2)n1	-1.035	
CC(N)c1nnc2ccccn12 (configuration not stated)	17.22	
CC(=O)N[C@H]1CCO[C@@H](c2cccc(NC(=O)c3ccc(=O)[nH]n3)c2)C1		71.09
O=C(CSc1nnc[nH]1)NCc1ccc(Br)c(F)c1	-12.01	
CCOc1ncccc1C(=O)N1CCC(COC)C1 (configuration not stated)	-5.58	
COCC1CN(Cc2ccc(C)s2)Cc2nnn(C)c21.O=C(O)C(F)(F)F (configuration not stated)		3.713
NC1CN(S(=O)(=O)c2ccc3c(c2)OCCO3)C1	61.03	
COC(=O)CCN1CCNC(=O)C1c1cccs1 (configuration not stated)	-1.577	
CN(C)c1cc(CNC(=O)c2cnccn2)ccn1		21.24
NCc1ccccc1OC(F)(F)F	14.39	
OCCNc1nccc(-c2c[nH]nc2-c2ccco2)n1		54.25
